Molecules are shown by their SMILES. Among all 15,000 compounds or so, about 60 (0.4%) were called active. No stated cut-off is given here; in the data, active means activation above about 2.2%; inactive means the rest. Many of the other results were omitted from the sample, so actives are more common in it than they were.

This test in a line: agonists of NOTCH signaling (AID 434982). As to conditions: NOTCH signaling luciferase reporter cells, luminescence; at 2.5 µM; stronger effect = higher value. On the technique in general: Reporter assays use an easily measured gene product as a stand-in for the process of interest.
`Cn1cnc(S(=O)(=O)Nc2ccc3[nH]ccc3c2)c1`: the activation is -0.46% (inactive).

On to `Cc1ccc(SCC(=O)Nc2ccc(F)cc2F)cc1`, for which the activation was 0.31% (inactive).

With `CSC(=CC(=O)c1cccs1)SC`, the activation was -0.45% (inactive).

For `COC(=O)C1=C(NNc2ncc(Cl)cc2C(F)(F)F)CSC1`, the activation is -0.05% (inactive).

Regarding `CCCCCCCN=C(C)c1ccccc1O`, the activation was -0.3% (inactive).

With `CC(=O)Nc1ccc(NC(=O)c2cc(C)ccc2[N+](=O)[O-])c(C)c1`, the activation is -0.09% (inactive).

Take `Cc1nnsc1C(=O)NN(C)c1ccc([N+](=O)[O-])cn1`: the activation is -0.31% (inactive).

On to `CCN=C(NCC)Nc1ccc(Cl)cc1`, for which the activation is -0.99% (inactive).

As for `O=S(=O)(Oc1ncccc1C(F)(F)F)c1cccc(F)c1`, the activation was -0.36% (inactive).

For the compound `Cc1nc2c(ncn2-c2ccccc2)c(=O)n1NC(=O)CN1CCCC1`, the activation was -4.07% (inactive).

`CCOC(=O)Cc1cnc(NN=C2C3CC4CC(C3)CC2C4)s1`: the activation was -0.83% (inactive).

Regarding `Cc1noc(C)c1S(=O)(=O)NCc1cc(F)cc2c1OCOC2`, the activation was -0.53% (inactive).

Turning to `Cc1ccc(CSC(=N)N)cc1`, the activation is 0.1% (inactive).

As for `Cc1ncn2cc(-c3ccc(Cl)cc3Cl)[nH]c(=O)c12`, the activation is -0.34% (inactive).

Turning to `O=C(Nc1ccccc1C(=O)NC1CCSC1)c1cccc(Cl)c1` (stereo not given), the activation is -0.57% (inactive).

As for `O=C(Nc1cccnc1Oc1ncnc2cc(Cl)ccc12)c1ccc(F)cc1`, the activation was -5.46% (inactive).

For `COC(=O)c1scc(S(=O)(=O)Cc2ccco2)c1N/N=C(\C#N)S(=O)(=O)C(C)C`, the activation was 0.15% (inactive).

Turning to `N#Cc1c(-c2ccccc2)c(-c2ccccc2)n[nH]c1=O`, the activation was -0.27% (inactive).

Regarding `O/N=C/c1ccc(F)c(Cl)c1`, the activation was 0.44% (inactive).

Turning to `O=C1Nc2ccccc2C12NNC(=S)NN2`, the activation was -0.45% (inactive).

In the case of `COC(=O)c1ccccc1-c1c2ccc(=O)cc-2oc2cc(O)ccc12`, the activation is -0.07% (inactive).

In the case of `O=c1o[nH]c(-c2ccccc2)c1N=Nc1c(F)cccc1Cl`, the activation is 0.09% (inactive).

For `O=C1c2cc(S(=O)(=O)Oc3ccccc3)ccc2-c2ccc(S(=O)(=O)Oc3ccccc3)cc21`, the activation was -1.18% (inactive).

In the case of `COC(=O)c1cc(OC)c(OC)cc1NC(=O)CSc1ccc(Cl)cc1`, the activation is -0.78% (inactive).

As to `CNC(=S)Nc1cscc1S(=O)(=O)c1ccc(Cl)cc1`, the activation is -0.17% (inactive).

On to `COc1cccc(/C=N/NC(=S)Nc2cc(C(F)(F)F)cc(C(F)(F)F)c2)c1O`, for which the activation was -0.66% (inactive).

For `Cc1cc(C)nc(NC(=S)c2ccc(NC(=O)/C=C/C(=O)O)cc2)n1`, the activation is -0.56% (inactive).

Turning to `CCOC(=O)c1cc(CC)sc1NC(=O)c1cccnc1Oc1ccccc1`, the activation was 0.22% (inactive).

With `CN(C)c1ccc(/C=C(\C#N)S(C)(=O)=O)c(Cl)c1`, the activation is -0.47% (inactive).

On to `N#CC1(C#N)C(c2ccc(Cl)c(Cl)c2)C1(C#N)C#N`, for which the activation was -0.6% (inactive).

In the case of `O=C(O)CC1(CC(=O)Nc2ccccc2-n2cccn2)CCCCC1`, the activation is -0.3% (inactive).

`c1ccc(-c2nsc(N3CCNCC3)n2)cc1`: the activation is 0.94% (inactive).

For the compound `N#C/C(=C\c1cccs1)C(=O)NCCc1c[nH]c2ccccc12`, the activation is 0.42% (inactive).

Take `OC(COc1ccc(Cl)c(Cl)c1)CN1CCC(Nc2nccc(C(F)(F)F)n2)CC1` (stereo not given): the activation was -0.76% (inactive).

With `Cc1ccc(Oc2c(C)[nH]c(=S)[nH]c2=O)cc1`, the activation was -0.61% (inactive).

For the compound `CCOC(=O)COc1cccc2c(C)cc(=O)oc12`, the activation was -0.24% (inactive).

`COc1cccc(/C=C2\SC(=S)C(N)C2=O)c1OC` (stereo not given): the activation was 0.34% (inactive).

In the case of `O=C(Cc1cccc2ccccc12)NNC(=O)Nc1ccc(Cl)cc1`, the activation was -0.03% (inactive).

For `Oc1ccccc1C=Nc1ccc(F)cc1`, the activation was -0.14% (inactive).

With `O=C(/C(=N\N=C\c1ccc2c(c1)OCO2)c1ccccc1)c1ccccc1`, the activation is -0.24% (inactive).

`Cc1cc(-c2nc(C(=O)NN3CCCCC3)cs2)no1`: the activation was -0.7% (inactive).

For the compound `O=C1C=C(c2ccccc2)CN(C2CCCCC2)C1=O`, the activation was -1.07% (inactive).

Consider `COC(=O)c1c(C(=O)OC)c2n(c1C)CCS2`, for which the activation is 3.54% (active).

Turning to `N/C(=N\OC(=O)CCn1cccc(C(F)(F)F)c1=O)c1ccc(OC(F)(F)F)cc1`, the activation was -0.58% (inactive).

As to `CCOC(=O)CC(=O)CSc1nnc(N)s1`, the activation is 0% (inactive).

Consider `Cc1ccc(OC(=O)c2cccc([N+](=O)[O-])c2)c(Br)c1`, for which the activation is 0.36% (inactive).

In the case of `CSc1nnc(-c2ccc(C(F)(F)F)cn2)o1`, the activation was 0.03% (inactive).

As to `CCCN(CCC)S(=O)(=O)c1ccc(C(=O)Oc2c(C)cccc2OC)cc1`, the activation is 0.36% (inactive).

Take `Fc1ccc(NC(=S)N2CCN=C2Nc2ccc(F)cc2)cc1`: the activation was -1.11% (inactive).

As to `CC(=O)Nc1cccc([N+](=O)[O-])c1`, the activation is 6.11% (active).

On to `Cc1noc(C)c1C(=O)Oc1cccc2cccnc12`, for which the activation is 0.63% (inactive).

For `COC(=O)c1ccccc1NC(=O)c1ccc(Oc2cc(Cl)cc(Cl)c2)o1`, the activation was -0.31% (inactive).

Turning to `O=C(c1ccc(C#Cc2ccccc2)o1)N1CCCCC1`, the activation was -0.2% (inactive).

Regarding `N#C/C(=C\c1cccn1S(=O)(=O)c1ccccc1)C(=O)c1ccccc1`, the activation is 0.09% (inactive).

In the case of `O=S(=O)(c1ccc(Cl)cc1)n1nccc1/C=C/c1cccs1`, the activation was 0.05% (inactive).

In the case of `CC(N)=NCCc1ccncc1`, the activation is -0.78% (inactive).

As to `Cc1ccc(/C=c2\sc3nc4ccccc4n3c2=O)o1`, the activation is -0.36% (inactive).

With `O=C(Cn1c(=Nc2ccc(F)cc2)oc2ccccc2c1=O)c1ccccc1`, the activation is -0.66% (inactive).

Turning to `COC(=O)/C(=C/c1ccccc1)c1ccccc1`, the activation was -0.19% (inactive).

Consider `CC1CN(c2ccc(NC(=S)NCc3cccs3)cc2)CC(C)O1` (stereo not given), for which the activation is -0.73% (inactive).

With `Nc1nc(C23CC4CC(CC(C4)C2)C3)cs1`, the activation is -0.6% (inactive).

Regarding `Cc1cccc(Cl)c1NC(=S)NCCNC(=O)OC(C)(C)C`, the activation is -0.1% (inactive).

For the compound `Clc1ccc(C=NCc2cccnc2)c(Cl)c1`, the activation is -0.28% (inactive).

Turning to `COCCOc1ccc(NC(=S)N2CCOCC2)cc1`, the activation was 0.32% (inactive).

As to `Cc1noc(C)c1C(=O)c1c(C)[nH]n(-c2ccccc2)c1=O`, the activation was 0.14% (inactive).

Take `CC(=O)/C(=C\N(C)C)c1ncccc1[N+](=O)[O-]`: the activation is 0% (inactive).

For the compound `O=C(O)c1ncoc1-c1cccc(Cl)c1`, the activation is -0.29% (inactive).

On to `c1ccc(C2=NCCN=C2c2ccccc2)cc1`, for which the activation is 0.16% (inactive).

In the case of `COc1ccc(CCNC(=O)c2ccccc2-c2ccccc2C(=O)O)cc1OC`, the activation is -0.75% (inactive).

Regarding `O=C(Cc1cc(F)cc(F)c1)n1nccc1-c1cccs1`, the activation was -0.68% (inactive).

Consider `N/C(Cc1cccs1)=N\OC(=O)c1ccccc1`, for which the activation is -0.76% (inactive).

`CC(C)c1ccc(NNS(=O)(=O)c2ccc(Cl)c(Cl)c2)cc1`: the activation was -0.45% (inactive).

On to `FC(F)(F)c1cc(-c2ccc(Br)cc2)n[nH]1`, for which the activation was 0.22% (inactive).

As for `CN(n1cnc2ccccc2c1=O)S(=O)(=O)c1cc(Cl)sc1Cl`, the activation is -0.39% (inactive).

In the case of `CC1=NOC(=O)/C1=C\c1ccccc1`, the activation was -0.92% (inactive).

As for `CCOC(=O)C(=CNc1ccc2n[nH]nc2c1)C(=O)OCC`, the activation is -0.78% (inactive).

Turning to `O=C(NC(=O)C1CCN(c2ncccc2[N+](=O)[O-])CC1)Nc1ccc(Cl)cc1`, the activation was 0.44% (inactive).

In the case of `Cc1nc(-c2ccccn2)n2nnnc2c1Cl`, the activation is -0.27% (inactive).

`CC(=O)NC12CC3(C)CC(C)(CC(C)(C3)C1)C2`: the activation is 1.34% (inactive).

With `CCOC(=O)c1ccc(NC)c(N)c1`, the activation was -0.75% (inactive).

On to `Oc1ccccc1C=NCCCN=Cc1ccccc1O`, for which the activation is -0.99% (inactive).

As to `O=C(N/N=C/c1cccs1)C(=O)Nc1ccc(Cl)c(Cl)c1`, the activation is -0.5% (inactive).

As to `COc1ccc2cc(/C(C)=N/OC(=O)Nc3ccccc3)ccc2c1`, the activation was 0.13% (inactive).

For the compound `CCOC(=O)CCSc1cc(-n2cccc2)c(Cl)cc1[N+](=O)[O-]`, the activation is -0.25% (inactive).

`Cc1ccc(S(=O)(=O)N/N=C/c2ccc(O)cc2O)cc1`: the activation was -0.7% (inactive).

Turning to `NNC(=O)c1cc(OCC(F)(F)F)nc(OCC(F)(F)F)c1`, the activation is -0.48% (inactive).

Consider `COC(=O)c1ccc(S(=O)(=O)NNC(=O)c2cn3cc(C(F)(F)F)cc(Cl)c3n2)n1C`, for which the activation was 3.18% (active).

On to `O=C(O)C#Cc1cccc2ccccc12`, for which the activation is -0.45% (inactive).

For `CC(C)(C)OC(=O)n1ccc2cc(Br)ccc21`, the activation was -0.83% (inactive).

For the compound `COc1cc(C=C(C#N)C#N)cc(OC(C)=O)c1OC(C)=O`, the activation is -0.27% (inactive).

Consider `N#Cc1ccc(-c2csc(COc3ccccc3Cl)n2)cc1`, for which the activation was 0.49% (inactive).

In the case of `N#Cc1ccc(Oc2ccc(Cl)cc2)c([N+](=O)[O-])c1`, the activation was -0.29% (inactive).

As to `Cc1ccc(S(=O)(=O)NC(=O)NNc2ncnc3scc(-c4ccccc4)c23)cc1`, the activation is -0.88% (inactive).

In the case of `Cc1nc(-c2ncc(-c3ccccc3)o2)c(C(F)(F)F)o1`, the activation was -4.8% (inactive).

With `CCOC(=O)/C(C#N)=C/N=C(N/N=C/c1cccs1)SC`, the activation is -0.19% (inactive).

As to `COc1ccc(OC(=O)/C=C/c2sc3ccccc3c2C)cc1`, the activation is -0.25% (inactive).

With `CC1(C)C2CC[C@](C)(C2)C1NC(=O)c1c(Cl)cccc1Cl` (stereo not given in full), the activation was -0.41% (inactive).

Regarding `COC(=O)c1noc(C)c1-c1ccnn1C(=O)c1ccc(Cl)cc1`, the activation is 0.11% (inactive).

Turning to `CS(=O)(=O)/N=C(\N)c1ccncc1`, the activation is -1.1% (inactive).

Take `Cc1ccc(NC(C(=O)O)c2ccccc2)cc1` (stereo not given): the activation was -0.61% (inactive).

Source of the values: PubChem BioAssay AID434982 (The Scripps Research Institute Molecular Screening Center, 2010).
